# Results published in ChEMBL document CHEMBL4513216, “Probing the Open Global Health Chemical Diversity Library for Multistage-Active Starting Points for Next-Generation Antimalarials” (ACS Infect Dis, 2020).
# About 8,600 (12%) of roughly 69,000 compounds showed an effect of 50% or more. For the sample, strong results were picked, then their nearest neighbours and some compounds at random.
# System: Plasmodium berghei
# Experiment: Screen against P. berghei liver stage (PbLuc), transformed with Luciferase, at 10uM
# Type: functional, HepG2
# Conditions: tested at 10 uM
row,SMILES,INHIBITION [%]
1,COCCNC(=O)c1cc2c(c3ccccc3n2C)n1C(=O)N(C)C,36.9
2,COc1ccc(C2=CCN(C(=O)CN(CC(N)=O)C(C)C)CC2)cc1,83.2
3,Cc1c(C(=O)O)cnn1-c1ccc(-c2nc(C(C)C)no2)cn1,-44.7
4,O=C(c1ccco1)N1C[C@@H]2[C@@H](C1)OCC(=O)N2Cc1cccnc1,35.8
5,O=C(NCC1CCN(c2ccncc2)CC1)C(O)c1ccccc1 (stereo not given),36.4
6,Cc1c(CNS(=O)(=O)c2cccc(COC(C)C)c2)cnn1C,57.5
7,CC(=O)c1nn(-c2cccc(Cl)c2)c(C)c1C(C)=O,12.3
8,COCc1ncc(CN2CCC(Oc3ccccc3C)CC2)cn1,26.8
9,Cc1cc(N2CCCN(C(=O)Cc3csc(C)n3)CC2)ccn1,-13.2
10,COc1ccccc1C(=O)NC[C@H]1COCc2nc3c(C)cccc3n21,50.2
11,Cc1cc(-c2nn3c(C4CC4)nnc3s2)on1,-6.47
12,O=C(CCN1C(=O)CCC1=O)NCC1(c2c(F)cccc2F)CCCC1,25.6
13,CCc1nc(C2CCCN2C(=O)c2cc[nH]n2)no1 (stereo not given),58.5
14,Cc1cc(C(=O)NCCN2CCCCC2C)nn1C(C)(C)C (stereo not given),52.7
15,CC1CN(C)CCN1C(=O)c1ccn(-c2ccccc2)n1 (stereo not given),63.5
16,Cc1nc2c(cc1C(=O)Nc1ccccc1Cl)c(=O)n(C)c(=O)n2C,18.6
17,CCN(CCCNC(=O)c1ccc(C)[nH]c1=O)S(C)(=O)=O,61
18,Cc1cccc(C)c1-n1nnnc1C1(NCc2ccco2)CCCC1,45.4
19,COc1ccc(CNC2CCC(O)CC2)cc1OCCCC#N (stereo not given),17.8
20,Cc1cccc(C)c1NC(=O)NCC1CCCN(C2CCOCC2)C1 (stereo not given),-15
21,CCN1CC(C(=O)NCc2ccnc(-n3cccn3)c2)CC1=O (stereo not given),-12.33
22,COc1ccc(CN(Cc2cncn2C)CC2CCCO2)cc1OC (stereo not given),15.9

row,SMILES,INHIBITION [%]
1,COCCN1C=NC2(CCC(C(=O)Nc3ccc(C)cc3)CC2)C1=O (stereo not given),63.5
2,Cc1oc(-c2cccc(F)c2F)nc1CN(C)CCO,11.3
3,CNc1ccnc(N2C[C@H]3CC[C@@H](C2)N(CCOC)C3=O)n1,-144
4,Cn1cnc2c(-c3ccccc3)nc(C3CCNCC3)cc21,38.5
5,CC(C)c1nc2c(n1C)CCN(Cc1cccc(OCC(N)=O)c1)C2,7.08
6,Cc1ccc(CN2CCn3c(COc4cccnc4)cnc3C2C)o1 (stereo not given),25.8
7,Cc1cccc(-c2nccnc2C2CCCN(C)C2)c1C (stereo not given),35.2
8,CN(Cc1cn2c(n1)CN(C1CCOC1)CC2)Cc1ccco1 (stereo not given),10
9,CN(C)C1COC2(CCN(Cc3nccs3)CC2)C1 (stereo not given),11.5
10,CN(C(=O)Cn1nc(-c2ccc(F)cc2)oc1=O)c1ccccc1,42.6
11,O=C(C1CCOCC1)N1C[C@@H]2CC[C@H]1CN(C1Cc3ccccc3C1)C2,-59.3
12,N#Cc1cccnc1Oc1cc(F)c(CN2CCCC2)c(Cl)c1,11.4
13,CCC1CCCCN1Cc1nc2c(cnn2C)c(=O)[nH]1 (stereo not given),25.1
14,Cn1ncc2c1CCCC2NCc1cccc(OC2CCCC2)c1 (stereo not given),50.5
15,COc1c(C)cnc(CN2CCOC(CNc3cccnn3)C2)c1C (stereo not given),9.54
16,Cc1nn2cc(CCNC(=O)c3cc(C(C)C)nn3C)nc2s1,82.7
17,Cc1ccc(C(=O)N2CCCC3(CCCC(=O)N3C)C2)cc1F (stereo not given),15.7
18,c1cnc(-c2nc(CN3CCOC(Cn4cncn4)C3)cs2)nc1 (stereo not given),88.1
19,COCCOCC(=O)Nc1ccc(Br)cc1F,-6.32
20,CCCS(=O)(=O)N1C[C@@H](c2ccccc2)[C@@]2(CCNC2=O)C1,53.9
21,Cc1nn(C)c2nc(C3CC3)c(Cl)c(C(=O)O)c12,23.4
22,Cc1csc(N2CCCN(C(=O)C3(C#N)CCCC3)CC2)n1,-33.32

row,SMILES,INHIBITION [%]
1,Cc1csc(NC(=O)c2cnc(C3CCCN(C)C3)cn2)n1 (stereo not given),71.3
2,CC1CCN(C(CNC(=O)Cn2cccn2)c2cccs2)CC1 (stereo not given),32.3
3,CCN(C(=O)Nc1cc(C)on1)C(C)c1cccc(O)c1 (stereo not given),-2.43
4,CN(Cc1nccn1C)C1CCCN(CCCc2ccccc2)C1 (stereo not given),43.7
5,CN(C)[C@@H]1CN(Cc2ccc(O)cc2)C[C@H]1c1cn(C)c2ccccc12,40.9
6,CCN1CCC2(CCC(=O)N2Cc2cccc(C)n2)CC1,-6.77
7,O=C(c1cnccn1)N1C[C@@H]2[C@@H](C1)OCC(=O)N2CC1CCCC1,91.9
8,CSCC(C)NCc1ccc2[nH]c(C)c(C)c2c1 (stereo not given),76.9
9,Cc1cnn(CC(=O)N2CCC(c3ccn4nccc4n3)CC2)c1,32.7
10,CNC(=O)CN1CCCC12CCN(C(=O)c1ccoc1)CC2,56.8
11,COC(=O)CCN(C)C(=O)c1ccc(-c2cscn2)cc1,67.3
12,Cc1ccc(-c2cc(CN3CCc4cncnc4C3)on2)cc1,-8.91
13,Cn1cnc2cc(CCC(=O)Nc3n[nH]c(C4CCCO4)n3)ccc21 (stereo not given),8.99
14,O=C1CCCN1CCCN1CCCC1Cn1cccn1 (stereo not given),24.6
15,c1cc(CN2C[C@@H]3OCCN(CC4CCCO4)[C@@H]3C2)cs1 (stereo not given in full),46.2
16,Clc1ccccc1C1CN(CCc2ccncc2)CCO1 (stereo not given),29.1
17,CCCOc1ccc(CCC(=O)Nc2nonc2C)cc1,-11.3
18,O=C(c1cnc(-c2cccnc2)nc1)N1CCSCC1,51.9
19,COCC(NC(=O)c1ccco1)c1cccc(C(F)(F)F)c1 (stereo not given),-31.6
20,CS(=O)(=O)N1CCC(NC(=O)COc2cccc(Cl)c2)CC1,-35.7
21,COc1ccc(-n2cccn2)cc1S(=O)(=O)N1C[C@H](C2CC2)[C@@H](N)C1,12.8
22,Cc1c(Cl)cccc1NCc1nc2n(n1)CCCCC2,26.7

row,SMILES,INHIBITION [%]
1,CS(=O)(=O)N1CCC(n2nnn(-c3ccccc3)c2=O)CC1,2.7
2,N#CCCn1cnc2c(Br)cccc2c1=O,33.6
3,CCc1cc(CN(C)C(=O)CN2CC3(CCNCC3)OC2=O)on1,44.2
4,CNC(=O)CCc1cc(C2CCCN2S(C)(=O)=O)nc(C)n1 (stereo not given),6.33
5,CC(C)(CO)Nc1c(NCc2ccccc2)c(=O)c1=O,17.7
6,O=C1[C@@H]2CCN(CC3CCOCC3)C[C@@H]2OCCN1c1ccccc1,-37.8
7,c1ccc2c(c1)cnn2CCCNC1CCOC2(CCOCC2)C1 (stereo not given),-9.39
8,CCN(CC1CC1)C(=O)NCc1nnc2n1CCC2,45.3
9,Cc1nnc(CN(C)C2CCN(CCc3cccs3)C2)n1C (stereo not given),21.8
10,CC(C)(C)c1noc(-c2ccnc(-n3cnc(C(=O)O)c3)c2)n1,-6.73
11,CCn1c(CN2CCN(C(=O)C3CCC3)CC2)nc2c(F)cccc21,18.04
12,CCc1nnc(CN2CC(n3cccn3)C2)o1,-110
13,COc1cccc(C(=O)NC(C)CCN2CCOCC2)c1F (stereo not given),34.1
14,COc1cc(Cl)cc(CN2CCCC(N3CCOCC3)C2)c1OC (stereo not given),15.7
15,COc1ccc(CNCc2nnc3n2CC(C(F)(F)F)CC3)cc1 (stereo not given),27.5
16,Cn1ccnc1CN1CCN(CCOc2ccccc2F)CC1,7.27
17,CN(C)[C@@H]1CCN(c2ncc(F)cn2)[C@H]1Cc1cccnc1,9.72
18,Cc1nc(-c2cccs2)ccc1C(=O)N1CCN(CC(C)O)CC1 (stereo not given),55.4
19,Cn1cc(CN2CCC3(CCC(C(=O)NCC4CC4)C3)CC2)cn1 (stereo not given),20.1
20,CCN1CC2(CCC1=O)CCN(c1ccc(C(C)=O)cn1)CC2,5.46
21,CC(C)OC(=O)[C@@H]1CCN(C(=O)c2ccccn2)[C@@H]1c1ccc(F)cc1,-18.8
22,Cn1ncc2c1CN(Cc1ccccc1F)CC2COCC1CC1 (stereo not given),49.3

row,SMILES,INHIBITION [%]
1,Cc1nc(CN2CCCC2c2[nH]ncc2C(=O)N(C)C)cs1 (stereo not given),8.53
2,CC(c1ccncc1)N(CCN(C)C)C(=O)Nc1ccc(Cl)c(Cl)c1 (stereo not given),-32.1
3,O=C(CCCN1CCOCC1)N1CCCC(CO)(CC2CC2)C1 (stereo not given),-4.21
4,CN(C)Cc1ccnc(C2CCCN2Cc2cccc(F)c2F)n1 (stereo not given),15.9
5,CCn1cc(CN2CCN(CC(O)c3ccc(C)cc3C)CC2)c(C)n1 (stereo not given),28
6,COc1ccccc1CN1CCC(O)(Cn2ccc3ncccc32)CC1,14.7
7,CC(C)(C)c1cnc(CN2CCCCC2Cn2cccn2)o1 (stereo not given),14.4
8,Cc1c(C(=O)NCCC(C)C)nnn1-c1cccc2c1CCN(C)C2,36.3
9,CN(c1cccnn1)C1CCN(C(=O)Cc2c[nH]c3ccccc23)CC1,36.1
10,Cc1ccc(OCC(C)NS(C)(=O)=O)cc1 (stereo not given),-1.7
11,CCOc1cc(C)nc(N2CCN(C(=O)c3cc[nH]n3)CC2)n1,40
12,O=C(CCNC(=O)c1ccoc1)Nc1cccc(F)c1,-4.82
13,Cc1cccc(CN(Cc2nc3c(cnn3C)c(=O)[nH]2)C2CC2)c1,23.7
14,Cc1cccnc1C(Cc1ccsc1)NC(=O)Cn1cccnc1=O (stereo not given),59
15,Cn1nc(COCC2CC2)c2c1CCN(Cc1ccco1)C2,-12.2
16,Cc1cc(=O)n(CCNC(=O)c2ccccc2Cl)cn1,-62.1
17,CC(=O)NCC(=O)Nc1cc(C)n(-c2ccc(Cl)cc2Cl)n1,50
18,O=C(NCc1cccnc1)C1=NN(c2ccccc2)C(=O)CN1,-19.2
19,O=C(N[C@@H]1CN(Cc2ccc(F)cc2)C[C@H]1O)c1cscn1,10
20,CC(=O)N1CCCC1c1ccc(C(=O)N2CCOCC2)s1 (stereo not given),21.7
21,O=C(CN1CCN(CC(O)C2CC2)CC1)NCc1ccccc1Cl (stereo not given),17.6
22,COc1ccc(CC(=O)N2CCC[C@@H](N)[C@@H]2c2ccccc2F)cc1,44.8
